Our source for the G2/M cells values is PubChem BioAssay AID2088 (The Scripps Research Institute Molecular Screening Center, 2009).

A short description of the test: HeLa cell cycle G2/M accumulation – FACS, mechanism study for Wee1 degradation inhibitor project, late-stage follow-up (AID 2088). Conditions: HeLa Wee1-luciferase degradation, luminescence, G2/M arrest assay, compound-treated cells, stronger effect = higher value, concentration not given here.

On to `Cc1ccnc(NC(=O)CCCOc2cc(=O)n(C)c3ccccc23)c1`, for which the G2/M cells was determined as 30.5%.
